# In PubChem BioAssay (EPA / NIEHS):
# Several values for one entry are separate records, joined by “and”; a condition that tells them apart may be missing. Identical values can stand only once. Results filed as inconclusive are left out. Some structures have more than one record in an assay (separate samples or runs), and their calls can disagree. Activity calls are given as the source filed them. How the source made its calls, unless noted: active means hit-call score of the fitted dose curve at least 0.9, where 1 is the maximum; inactive means score below 0.9.
# Legend:
# [1] = molecular target: Glucocorticoid receptor (Homo sapiens) (UniProt P04150); assay: ATG_GR_TRANS: Attagene TRANS-FACTORIAL HepG2 Assay for human Glucocorticoid Receptor (GR) (AID 2282978; active means hit-call score of the fitted dose curve at least 0.9, where 1 is the maximum;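 further: activators score as hits since higher reporter transcript over DMSO is fitted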); conditions: HepG2 Attagene TRANS GR reporter, mRNA transcription
# Sequence of Glucocorticoid receptor (Homo sapiens) (P04150 whole entry, looked up): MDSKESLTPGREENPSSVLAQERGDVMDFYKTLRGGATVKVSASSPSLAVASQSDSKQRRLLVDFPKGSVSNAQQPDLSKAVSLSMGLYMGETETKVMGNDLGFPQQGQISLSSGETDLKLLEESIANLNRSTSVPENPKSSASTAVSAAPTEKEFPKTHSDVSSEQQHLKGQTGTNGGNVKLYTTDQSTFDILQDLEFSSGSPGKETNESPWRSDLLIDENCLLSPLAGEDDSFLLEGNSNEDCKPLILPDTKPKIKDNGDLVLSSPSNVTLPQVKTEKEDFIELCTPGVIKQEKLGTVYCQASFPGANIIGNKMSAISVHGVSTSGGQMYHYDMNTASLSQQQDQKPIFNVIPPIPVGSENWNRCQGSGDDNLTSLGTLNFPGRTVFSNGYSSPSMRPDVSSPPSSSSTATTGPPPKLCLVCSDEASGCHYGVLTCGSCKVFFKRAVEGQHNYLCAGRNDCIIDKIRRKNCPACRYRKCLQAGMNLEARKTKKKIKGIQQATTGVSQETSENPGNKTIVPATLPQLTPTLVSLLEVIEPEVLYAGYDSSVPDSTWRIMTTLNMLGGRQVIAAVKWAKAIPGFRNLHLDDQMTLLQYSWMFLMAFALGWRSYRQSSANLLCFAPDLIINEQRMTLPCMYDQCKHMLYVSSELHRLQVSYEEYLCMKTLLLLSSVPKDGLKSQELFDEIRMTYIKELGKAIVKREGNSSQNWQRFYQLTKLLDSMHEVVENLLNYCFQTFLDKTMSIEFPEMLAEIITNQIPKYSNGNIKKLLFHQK
# Summary of the method: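 Multiplexed TRANS reporter system, HepG2; 24 h exposure; RNA → oligo(dT) RT → reporter-specific PCR → 6-FAM primer extension → HpaI cut → CE fluorescence. Gain-of-signal vs DMSO.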
# [2] = ATG_M_32_TRANS: Attagene TRANS-FACTORIAL HepG2 Assay for M32 Transcription Factor (Internal Marker) (AID 2282984; active means hit-call score of the fitted dose curve at least 0.9, where 1 is the maximum;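 further: transcript level of a background control reporter unit measured by RT-PCR and capillary electrophoresis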); conditions: HepG2 Attagene TRANS M32 internal marker reporter
# Summary of the method: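 Human hepatoma HepG2, transient MRTU transfection, 24 h treatment. RNA → RT-PCR → fluorescent primer extension → HpaI digest (2 h, 37 C) → CE. Positive-direction fit vs DMSO.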
# [3] = molecular target: Nuclear receptor subfamily 4 group A member 2 (Homo sapiens) (UniProt P43354); assay: ATG_NURR1_TRANS: Attagene TRANS-FACTORIAL HepG2 Assay for human Nuclear Receptor Related Protein 1 (NURR1) (AID 2282985; active means hit-call score of the fitted dose curve at least 0.9, where 1 is the maximum); conditions: HepG2 Attagene TRANS reporter, mRNA readout
# Sequence of Nuclear receptor subfamily 4 group A member 2 (Homo sapiens) (P43354 whole entry, looked up): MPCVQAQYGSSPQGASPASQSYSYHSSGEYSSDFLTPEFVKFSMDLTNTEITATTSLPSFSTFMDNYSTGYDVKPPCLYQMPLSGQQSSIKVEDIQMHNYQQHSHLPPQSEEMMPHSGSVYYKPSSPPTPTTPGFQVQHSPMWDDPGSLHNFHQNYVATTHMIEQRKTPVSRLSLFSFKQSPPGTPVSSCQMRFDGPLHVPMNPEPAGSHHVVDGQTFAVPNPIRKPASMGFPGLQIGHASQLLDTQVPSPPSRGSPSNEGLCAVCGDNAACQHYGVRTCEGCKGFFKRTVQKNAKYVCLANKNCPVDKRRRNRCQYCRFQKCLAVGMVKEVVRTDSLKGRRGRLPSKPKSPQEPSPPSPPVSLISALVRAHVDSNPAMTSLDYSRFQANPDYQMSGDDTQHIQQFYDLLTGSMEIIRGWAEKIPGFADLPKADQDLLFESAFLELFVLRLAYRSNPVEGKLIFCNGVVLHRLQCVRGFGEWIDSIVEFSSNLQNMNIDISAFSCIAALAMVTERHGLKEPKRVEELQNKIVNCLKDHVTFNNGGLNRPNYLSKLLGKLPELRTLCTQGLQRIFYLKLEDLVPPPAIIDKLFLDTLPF
# Summary of the method: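 After 24 h chemical dosing, total RNA from transiently transfected HepG2 cells was reverse-transcribed and reporter cDNA PCR-amplified, FAM-labelled and analysed by capillary electrophoresis. Activity fitted in positive direction, DMSO as negative control.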
# [4] = molecular target: Transcriptional activator Myb (Homo sapiens) (UniProt P10242); assay: ATG_Myb_CIS: Attagene CIS-FACTORIAL HepG2 Assay for human Myeloblastosis (Myb) Proto-Oncogene Transcription Factor (AID 2282986); conditions: HepG2 Attagene CIS-FACTORIAL Myb reporter transcription; actives raise or lower the signal
# Sequence of Transcriptional activator Myb (Homo sapiens) (P10242 whole entry, looked up): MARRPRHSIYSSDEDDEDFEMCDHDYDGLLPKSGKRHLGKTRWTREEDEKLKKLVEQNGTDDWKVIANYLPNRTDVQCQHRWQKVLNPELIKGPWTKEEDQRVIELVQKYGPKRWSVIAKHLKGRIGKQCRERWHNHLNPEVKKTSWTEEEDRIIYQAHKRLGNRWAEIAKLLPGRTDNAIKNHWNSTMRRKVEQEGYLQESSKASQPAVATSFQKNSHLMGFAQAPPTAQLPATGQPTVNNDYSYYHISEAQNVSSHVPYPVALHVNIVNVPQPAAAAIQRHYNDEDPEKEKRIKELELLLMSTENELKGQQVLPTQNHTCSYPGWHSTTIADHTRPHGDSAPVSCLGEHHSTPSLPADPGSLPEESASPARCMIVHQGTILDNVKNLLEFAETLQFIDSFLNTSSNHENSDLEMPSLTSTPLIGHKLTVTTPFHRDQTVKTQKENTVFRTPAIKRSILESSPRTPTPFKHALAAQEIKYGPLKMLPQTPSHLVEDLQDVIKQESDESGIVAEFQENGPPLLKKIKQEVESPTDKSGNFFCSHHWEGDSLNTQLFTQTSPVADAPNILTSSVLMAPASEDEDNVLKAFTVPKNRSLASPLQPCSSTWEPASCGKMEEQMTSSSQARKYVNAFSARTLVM
# Summary of the method: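 Endogenous transcription factor activity at a Myb-responsive cis element is reported in human liver HepG2 cells after 24 h chemical treatment. Reporter mRNA is detected by RT-PCR and capillary electrophoresis fluorescence, with DMSO as baseline.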
# [5] = molecular target: Nuclear respiratory factor 1 (Homo sapiens) (UniProt Q16656); assay: ATG_NRF1_CIS: Attagene CIS-FACTORIAL HepG2 Assay for human Nuclear Respiratory Factor 1 (NRF1) Orphan Gene (AID 2282987); conditions: HepG2 NRF1 cis-element reporter, Attagene multiplex; actives raise or lower the signal
# Sequence of Nuclear respiratory factor 1 (Homo sapiens) (Q16656 whole entry, looked up): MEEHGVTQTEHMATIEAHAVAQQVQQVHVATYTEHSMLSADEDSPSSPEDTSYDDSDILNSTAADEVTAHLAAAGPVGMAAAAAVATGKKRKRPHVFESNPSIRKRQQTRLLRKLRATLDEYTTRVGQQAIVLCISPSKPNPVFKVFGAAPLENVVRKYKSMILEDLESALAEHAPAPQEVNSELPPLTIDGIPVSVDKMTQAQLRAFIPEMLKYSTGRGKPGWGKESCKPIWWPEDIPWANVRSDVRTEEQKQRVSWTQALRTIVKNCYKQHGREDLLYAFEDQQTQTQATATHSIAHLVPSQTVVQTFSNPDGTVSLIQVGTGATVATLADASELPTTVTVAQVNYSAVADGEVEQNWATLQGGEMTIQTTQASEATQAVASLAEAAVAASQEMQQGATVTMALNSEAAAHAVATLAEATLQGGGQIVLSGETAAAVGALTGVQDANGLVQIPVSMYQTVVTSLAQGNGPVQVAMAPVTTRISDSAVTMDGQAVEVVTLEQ
# Summary of the method: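 Human hepatoma HepG2 cells carrying transfected promoter-regulated reporter units were incubated with test chemicals for 24 h. Reporter transcripts were measured by RT-PCR plus capillary electrophoresis, and endpoints derived by bidirectional fitting with DMSO as baseline.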
# [6] = ATG_NFI_CIS: Attagene CIS-FACTORIAL HepG2 Assay for human Nuclear Factor I (NFI) (AID 2282989); conditions: HepG2 cis-regulatory reporter, NFI response element transcription; actives raise or lower the signal
# Summary of the method: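 After transient transfection of HepG2 with cis-promoter reporter constructs and 24 h dosing, RNA is reverse-transcribed, amplified, 6-FAM end-labelled and HpaI-digested before capillary analysis. Bidirectional curve fitting against DMSO.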
# [7] = molecular target: Myc proto-oncogene protein (Homo sapiens) (UniProt P01106); assay: ATG_Myc_CIS: Attagene CIS-FACTORIAL HepG2 Assay for human Myelocytomatosis (Myc) Proto-Oncogene Transcription Factor (AID 2282990); conditions: HepG2, Attagene cis-reporter transcription factor activity; actives raise or lower the signal
# Sequence of Myc proto-oncogene protein (Homo sapiens) (P01106 whole entry, looked up): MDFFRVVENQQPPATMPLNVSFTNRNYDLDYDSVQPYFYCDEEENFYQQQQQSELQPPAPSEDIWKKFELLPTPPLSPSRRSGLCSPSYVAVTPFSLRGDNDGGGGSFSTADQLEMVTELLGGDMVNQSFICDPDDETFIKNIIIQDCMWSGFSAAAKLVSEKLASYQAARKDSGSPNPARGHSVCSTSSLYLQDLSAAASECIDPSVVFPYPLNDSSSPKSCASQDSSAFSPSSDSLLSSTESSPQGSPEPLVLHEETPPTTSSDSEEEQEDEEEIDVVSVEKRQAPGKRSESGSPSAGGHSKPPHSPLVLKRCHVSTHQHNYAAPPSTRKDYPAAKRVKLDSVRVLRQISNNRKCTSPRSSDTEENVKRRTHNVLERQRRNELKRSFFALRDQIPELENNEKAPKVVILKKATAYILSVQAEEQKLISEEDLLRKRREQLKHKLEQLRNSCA
# Summary of the method: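 DMSO-normalised, bidirectionally fitted reporter mRNA signal. HepG2 cells transfected with cis reporter constructs, treated 24 h; transcripts detected by RT-PCR, 6-FAM primer extension and CE.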
# [8] = ATG_NF_kB_CIS: Attagene CIS-FACTORIAL HepG2 Assay for human Nuclear Factor Kappa B (NF-kB) (AID 2282991); conditions: HepG2 Attagene cis-factorial NF-kB reporter mRNA; actives raise or lower the signal
# Summary of the method: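 Multiplexed cis-reporter assay in transiently transfected HepG2. 24 h treatment; RNA isolated, RT-PCR, labelled fragments resolved by CE. DMSO baseline.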
# [9] = ATG_NRF2_ARE_CIS: Attagene CIS-FACTORIAL HepG2 Assay for human Nuclear Factor Erythroid 2 Related Factor 2 (NFR2) response to Antioxidant Response Elements (ARE) (AID 2282992); conditions: HepG2 Attagene ARE/NRF2 reporter, transcription factor activity; actives raise or lower the signal
# Summary of the method: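 Transient MRTU transfection of HepG2; 24 h compound exposure; TriZol RNA, RT with oligo(dT), PCR, 6-FAM primer extension, HpaI cut, CE. Bidirectional fit vs DMSO.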
# [10] = ATG_Oct_MLP_CIS: Attagene CIS-FACTORIAL HepG2 Assay for human Octamer-Binding Transcription Factor (Oct) (AID 2282993); conditions: HepG2 Attagene cis-factorial Oct reporter, mRNA; actives raise or lower the signal
# Summary of the method: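 Cells of the HepG2 line express promoter-controlled reporter sequences whose mRNA levels, after 24 h treatment, are measured by RT-PCR and capillary electrophoresis. Increases and decreases are scored relative to DMSO.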
# [11] = molecular target: Cellular tumor antigen p53 (Homo sapiens) (UniProt P04637); assay: ATG_p53_CIS: Attagene CIS-FACTORIAL HepG2 Assay for human p53 Transcription Factor (AID 2282994); conditions: HepG2 p53 cis-element reporter, Attagene mRNA; actives raise or lower the signal
# Sequence of Cellular tumor antigen p53 (Homo sapiens) (P04637 whole entry, looked up): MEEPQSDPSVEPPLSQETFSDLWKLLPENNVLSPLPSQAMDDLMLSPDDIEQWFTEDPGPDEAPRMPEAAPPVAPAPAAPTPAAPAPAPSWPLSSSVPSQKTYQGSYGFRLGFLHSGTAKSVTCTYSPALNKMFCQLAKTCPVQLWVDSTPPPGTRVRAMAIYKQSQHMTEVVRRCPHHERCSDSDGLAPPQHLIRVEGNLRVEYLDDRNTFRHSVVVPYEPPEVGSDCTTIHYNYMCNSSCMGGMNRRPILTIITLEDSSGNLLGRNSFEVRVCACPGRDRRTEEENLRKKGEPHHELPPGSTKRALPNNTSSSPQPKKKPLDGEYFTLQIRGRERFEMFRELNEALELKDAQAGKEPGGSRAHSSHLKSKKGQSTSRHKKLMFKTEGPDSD
# Summary of the method: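 HepG2, transient MRTU transfection (cis promoter elements, endogenous TFs); 24 h dosing; RNA isolation, RT-PCR, 6-FAM primer extension, HpaI digest, CE fluorescence; bidirectional fit vs DMSO.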
# [12] = BSK_3C_TissueFactor: BioMAP Diversity Plus: 3C Assay for Tissue Factor Biomarker Activity (AID 2282997); conditions: BioMAP 3C HUVEC, tissue factor biomarker readout; actives raise or lower the signal
# Summary of the method: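 Values derive from bidirectional curve fitting against DMSO of Tissue Factor ELISA signals, taken 24 h after dosing primary human umbilical vein endothelial cells.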
# [13] = BSK_3C_uPAR: BioMAP Diversity Plus: 3C Assay for Urokinase-type plasminogen activator receptor (uPAR) Biomarker Activity (AID 2282998); conditions: BioMAP 3C HUVEC, uPAR biomarker ELISA; actives raise or lower the signal
# Summary of the method: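 Endothelial primary cells of human umbilical vein origin received test chemical; 24 h later uPAR was assayed by ELISA. Fitting was bidirectional, DMSO as negative control.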
# [14] = BSK_3C_VCAM1: BioMAP Diversity Plus: 3C Assay for Vascular cell adhesion molecule 1 (VCAM1) Biomarker Activity (AID 2282999); conditions: BioMAP 3C HUVEC, VCAM1 ELISA, cytokine-stimulated; actives raise or lower the signal
# Summary of the method: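 Human umbilical vein endothelial cells were dosed with compound for 24 h, after which cell-surface VCAM-1 was quantified by ELISA. Bidirectional curve fitting used DMSO as negative control and activity baseline.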
# [15] = BSK_4H_Eotaxin3: BioMAP Diversity Plus: 4H Assay for Eotaxin 3 Biomarker Activity (AID 2283000); conditions: primary human endothelial cells (HUVEC); actives raise or lower the signal;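 on outcome: CCL26 protein level quantified by ELISA in parallel with SRB cytotoxicity check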
# Summary of the method: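 Endothelial primary cells (human umbilical vein) exposed to compound for 24 h. ELISA detection of Eotaxin-3.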
# [16] = molecular target: Oxysterols receptor LXR-alpha (Homo sapiens) (UniProt Q13133); assay: ATG_LXRa_TRANS: Attagene TRANS-FACTORIAL HepG2 Assay for human Liver X Receptor alpha (LXRa) (AID 2282980; active means hit-call score of the fitted dose curve at least 0.9, where 1 is the maximum); conditions: HepG2 Attagene TRANS reporter, LXRa transactivation
# Sequence of Oxysterols receptor LXR-alpha (Homo sapiens) (Q13133 whole entry, looked up): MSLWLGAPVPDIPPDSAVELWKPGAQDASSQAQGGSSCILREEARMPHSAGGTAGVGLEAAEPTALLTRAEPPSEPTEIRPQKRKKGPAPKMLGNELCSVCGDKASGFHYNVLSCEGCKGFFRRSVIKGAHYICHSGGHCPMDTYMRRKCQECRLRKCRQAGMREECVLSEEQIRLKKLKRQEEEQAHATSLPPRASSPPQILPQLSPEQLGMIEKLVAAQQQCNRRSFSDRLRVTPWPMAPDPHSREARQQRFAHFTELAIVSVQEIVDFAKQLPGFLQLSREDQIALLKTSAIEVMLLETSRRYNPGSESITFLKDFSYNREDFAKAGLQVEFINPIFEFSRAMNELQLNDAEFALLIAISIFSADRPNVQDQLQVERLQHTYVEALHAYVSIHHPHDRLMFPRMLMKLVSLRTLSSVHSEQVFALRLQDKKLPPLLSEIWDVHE
# Summary of the method: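 Transient HepG2 transfectants, 24 h dosing, RT-PCR/CE mRNA reporter quantitation; gain-of-signal vs DMSO.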
# [17] = molecular target: Oxysterols receptor LXR-beta (Homo sapiens) (UniProt P55055); assay: ATG_LXRb_TRANS: Attagene TRANS-FACTORIAL HepG2 Assay for human Liver X Receptor beta (LXRb) (AID 2282981; active means hit-call score of the fitted dose curve at least 0.9, where 1 is the maximum); conditions: HepG2 Attagene TRANS GAL4-LXRb reporter, mRNA
# Sequence of Oxysterols receptor LXR-beta (Homo sapiens) (P55055 whole entry, looked up, the tested form may be a part): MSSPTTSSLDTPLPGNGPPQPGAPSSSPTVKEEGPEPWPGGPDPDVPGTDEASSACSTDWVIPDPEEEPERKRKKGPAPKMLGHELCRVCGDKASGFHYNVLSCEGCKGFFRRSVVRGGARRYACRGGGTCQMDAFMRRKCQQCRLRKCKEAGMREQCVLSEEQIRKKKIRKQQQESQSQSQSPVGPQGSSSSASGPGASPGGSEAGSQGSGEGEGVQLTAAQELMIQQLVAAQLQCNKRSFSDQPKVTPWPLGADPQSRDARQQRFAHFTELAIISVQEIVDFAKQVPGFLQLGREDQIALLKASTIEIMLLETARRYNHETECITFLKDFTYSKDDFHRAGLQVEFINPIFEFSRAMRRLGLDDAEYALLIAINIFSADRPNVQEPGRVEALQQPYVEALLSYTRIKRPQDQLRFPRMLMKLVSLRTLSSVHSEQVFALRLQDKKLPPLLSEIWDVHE
# Summary of the method: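 In this TRANS format, exogenous chimeric NR-Gal4 protein activity, not endogenous factors, drives reporter expression in transfected human HepG2 cells. Exposure lasted 24 h; reporter mRNA was read by fluorescent capillary electrophoresis.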
# [18] = molecular target: Hepatocyte nuclear factor 4-alpha (Homo sapiens) (UniProt P41235); assay: ATG_HNF4a_TRANS: Attagene TRANS-FACTORIAL HepG2 Assay for human Hepatocyte Nuclear Factor 4 alpha (HNF4a) (AID 2282982; active means hit-call score of the fitted dose curve at least 0.9, where 1 is the maximum); conditions: HepG2 HNF4a transactivation reporter, mRNA readout
# Sequence of Hepatocyte nuclear factor 4-alpha (Homo sapiens) (P41235 whole entry, looked up, the tested form may be a part): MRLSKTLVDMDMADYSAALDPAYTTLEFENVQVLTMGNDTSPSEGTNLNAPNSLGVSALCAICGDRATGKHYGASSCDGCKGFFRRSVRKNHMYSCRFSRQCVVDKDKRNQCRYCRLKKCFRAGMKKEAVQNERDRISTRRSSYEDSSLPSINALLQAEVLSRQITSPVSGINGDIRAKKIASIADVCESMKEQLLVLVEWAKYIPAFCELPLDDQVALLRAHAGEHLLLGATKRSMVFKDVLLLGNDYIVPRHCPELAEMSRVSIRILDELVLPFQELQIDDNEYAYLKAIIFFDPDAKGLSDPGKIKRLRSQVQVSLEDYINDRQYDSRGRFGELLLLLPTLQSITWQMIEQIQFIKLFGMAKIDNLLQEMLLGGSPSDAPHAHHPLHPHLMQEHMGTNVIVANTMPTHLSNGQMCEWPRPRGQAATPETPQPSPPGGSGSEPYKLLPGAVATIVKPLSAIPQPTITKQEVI
# Summary of the method: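 Cells used were human HepG2, transiently carrying GAL4-UAS reporter units read out against exogenous NR-GAL4 chimeras. Reporter transcript levels after 24 h dosing were quantified by fluorescent RT-PCR and capillary electrophoresis.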
# [19] = ATG_M_06_TRANS: Attagene TRANS-FACTORIAL HepG2 Assay for M06 Transcription Factor (Internal Marker) (AID 2282983; active means hit-call score of the fitted dose curve at least 0.9, where 1 is the maximum); conditions: HepG2 Attagene TRANS M06 internal marker reporter
# Summary of the method: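 Measured by capillary electrophoresis of fluorescently labelled RT-PCR products, this endpoint reflects reporter mRNA in HepG2 cells harbouring exogenous NR-GAL4 reporter constructs after 24 h exposure, with DMSO as baseline.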
compound,measurement,setting,value
NC(=O)c1nc(-c2cccc(-c3cc(F)ccc3OCC(F)(F)C(F)(F)F)c2)n[nH]1,outcome,[1],inactive
same,outcome,[2],inactive
same,AC50,[3],50.1 µM (active)
same,outcome,[4],inactive
same,outcome,[5],inactive
same,outcome,[6],inactive
same,outcome,[7],inactive
same,outcome,[8],inactive
same,AC50,[9],8.83 µM (active)
same,AC50,[10],27.4 µM (active)
same,outcome,[11],inactive
same,AC50,[12],29.7 µM (active)
same,AC50,[13],26.6 µM (active)
same,AC50,[14],35.7 µM (active)
same,AC50,[15],37 µM (active)
NCc1cccc(C2CCN(C(=O)c3ccc(C#Cc4ccccc4F)o3)CC2)c1,AC50,[16],8.2 µM (active)
same,outcome,[17],inactive
same,outcome,[18],inactive
same,outcome,[19],inactive
same,outcome,[2],inactive
same,outcome,[3],inactive
same,outcome,[4],inactive
same,outcome,[5],inactive
same,outcome,[7],inactive
same,AC50,[8],18.3 µM (active)
same,AC50,[9],1.76 µM (active)
same,AC50,[10],15.5 µM (active)
same,outcome,[11],inactive
same,AC50,[12],15.6 µM (active)
same,AC50,[13],7.38 µM (active)
same,AC50,[14],15.8 µM (active)
same,AC50,[15],15.8 µM (active)
CC1(C)NC(=O)N(c2ccc([N+](=O)[O-])c(C(F)(F)F)c2)C1=O,outcome,[16],inactive
same,outcome,[17],inactive
same,outcome,[18],inactive
same,outcome,[19],inactive
same,outcome,[2],inactive
same,outcome,[3],inactive
same,outcome,[4],inactive
same,outcome,[5],inactive
same,outcome,[7],inactive
same,AC50,[9],68.8 µM (active) and 22 µM (active) and 46 µM (active)
same,outcome,[9],inactive
same,outcome,[11],inactive
same,outcome,[12],inactive
same,outcome,[13],inactive
same,outcome,[14],inactive
same,outcome,[15],inactive
CCCOC(=O)c1cc(O)c(O)c(O)c1,outcome,[17],inactive
same,outcome,[18],inactive
same,outcome,[19],inactive
same,outcome,[3],inactive
same,outcome,[4],inactive
same,outcome,[5],inactive
same,outcome,[6],inactive
same,outcome,[7],inactive
same,AC50,[9],5.91 µM (active)
same,outcome,[11],inactive
same,outcome,[12],inactive
same,outcome,[13],inactive
same,outcome,[14],inactive
same,outcome,[15],inactive
